In ChEMBL document CHEMBL4513146, “CO-ADD screening of Karazin Kharkiv National University (Ukraine) compounds”:
Measured potencies and affinities stand elsewhere.

Assays:
Klebsiella pneumoniae = details: Concentration 32 ug.mL-1;; ASSAY_TEST Inhibition of Bacterial Growth; detection method Absorption (OD600); MEDIA CAMHB; plate type 384well; NBS; CORNING #3640; time 18 hr
Candida albicans = details: Concentration 32 ug.mL-1; ASSAY_TEST Inhibition of Fungal Growth; detection method Absorption (OD530)
Cryptococcus neoformans = details: Concentration 32 ug.mL-1; ASSAY_TEST Inhibition of Fungal Growth; detection method Resazurin; Absorption (OD600-OD570); plate type 384well; NBS; CORNING #3640

| SMILES | Inhibition (Klebsiella pneumoniae) | Inhibition (Candida albicans) | Inhibition (Cryptococcus neoformans) |
| --- | --- | --- | --- |
| COc1ccc(NC(=O)Cn2nc3cc(C)nc(Nc4ccc(F)c(C)c4)n3c2=O)cc1 | 10.41% | 4.68% | -7.34% |
| Cc1cc(C)cc(Oc2nccn3c(=O)n(CC(=O)Nc4cccc(Cl)c4)nc23)c1 | 0.09% | 0.52% | -3.38% |
| CCc1ccccc1Sc1nccn2c(=O)n(CC(=O)Nc3cccc(Br)c3)nc12 | 8.38% | 2.9% | -6.91% |
| CCCCc1ccc(NC(=O)Cn2nc3c(Sc4ccccc4CC)nccn3c2=O)cc1 | -8.8% | 24.82% | -8.24% |
| CCCCn1c(=O)c2sccc2n2c(=O)n(CC(=O)N(C)c3ccccc3)nc12 | -1.65% | -0.48% | -15.83% |
| Cc1cccc(CSc2nnc3c(=O)n(-c4ccc(Br)cc4)ccn23)c1 | -2.02% | 2.08% | -6.53% |
| CSc1ccc(CNC(=O)Cn2nc3c(N4CCOCC4)nccn3c2=O)cc1 | 9.81% | 3.79% | -7.62% |
| CCCCN(C)c1ccc2nnc(CCc3nc(-c4ccc(OCc5ccccc5)cc4)no3)n2n1 | 3.94% | 9.14% | -39.2% |
| COc1cccc(Oc2nccn3c(=O)n(CC(=O)NCc4ccc(SC)cc4)nc23)c1 | 15.38% | 2.58% | -5.89% |
| O=C(Cn1nc2c(N3CCOCC3)nccn2c1=O)Nc1cccc(C(F)(F)F)c1 | 0.9% | 5.11% | -4.42% |
